Shown is part of a subset that was picked to be rich in hits.
Shiga toxin inh: Shiga toxin inhibition | Vero cells, Shiga toxin protein synthesis inhibition reporter | inhibition, % at 38.7 µM | 290,000 compounds, 9.2% hits | AID 2315; in the data active = inhibition mostly above about 28%, no sharp cut-off; inactive = mostly below about 43%; note: 0% is about no effect
Marburg entry inh: blocks Marburg virus binding to or entry into cells; Marburg virus pseudotyped entry inhibition, cell reporter; Potency, µM (top dose mostly 37.8 µM), inactives show at the top dose activity change, negative = inhibition, hits mostly inhibitors; 300,000 compounds, 1.8% hits; AID 540276; calls by dose curve; tested in HEK293 cells; note: potency is the fitted concentration of half-maximal effect; % is set by controls: 0 for no effect and ±100 for the full control effect
Cycloheximide cs: counter-screen for Shiga toxin inhibitors: cycloheximide protein synthesis inhibition; cell reporter, cycloheximide protein synthesis inhibition counterscreen; 300,000 compounds, 12% hits; max response, %; in the data active = max response mostly above about 13%, no sharp cut-off; inactive = mostly below about 14%; note: read at 38.3 µM for the half of the compounds with a filed dose; 0% is about no effect
LASV entry inh: Lassa virus entry inhibition; Lassa virus pseudotype entry inhibition, cell reporter; Potency, µM (titrated, usually from 37.9 µM), for inactives: at the highest dose activity change, negative = inhibition, usual class: inhibitors; 300,000 compounds, 1.2% hits; AID 540256; calls by dose curve; tested in HEK293 cells; note: potency is the fitted concentration of half-maximal effect; % is set by controls: 0 for no effect and ±100 for the full control effect; nearly all actives have a fitted effect of over 50% in size
VACV Venus inh: inhibitors of vaccinia virus (Venus reporter); Vaccinia virus Venus reporter expression, fluorescence; Potency, µM (doses to about 36.5 µM), for the others: at the highest dose activity change, negative = inhibition, actives largely listed as inhibitors; 330,000 compounds, 0.46% hits; AID 720580; calls by dose curve; tested in A549 cells; note: potency is the fitted concentration of half-maximal effect; % is set by controls: 0 for no effect and ±100 for the full control effect; nearly all actives have a fitted effect of over 30% in size
VACV mCherry inh: vaccinia inhibition (mCherry reporter). Vaccinia virus mCherry reporter infection, fluorescence. Potency, µM (doses to about 36.5 µM), for inactives: top-dose activity change, negative = inhibition, actives largely listed as inhibitors. 310,000 compounds, 0.63% hits. AID 720579; calls by dose curve; tested in A549 cells; note: potency is the fitted concentration of half-maximal effect; % is set by controls: 0 for no effect and ±100 for the full control effect; nearly all actives have a fitted effect of over 35% in size
Starred values were filed as active, the others as inactive; [ ] = another dose, or the depositor's remark.

Screening CCc1cccc(NC(=O)CSc2nc3ccccc3nc2N2CCCCC2)c1 returned Shiga toxin inh 14, Marburg entry inh inconclusive, Cycloheximide cs 17, LASV entry inh inconclusive, VACV Venus inh 3%[7.34 µM] and VACV mCherry inh -18%[7.34 µM].
Screening COc1ccc2nc(Nc3ccccc3OC)sc2c1 returned Shiga toxin inh 90*, Marburg entry inh inconclusive, Cycloheximide cs 32*, LASV entry inh inconclusive, VACV Venus inh -21% and VACV mCherry inh inconclusive.
Screening COc1ccc(OC)c(-c2csc(NC(=O)CSc3ccc(Br)cc3)n2)c1 returned Shiga toxin inh -12, Marburg entry inh -38%, Cycloheximide cs -8, LASV entry inh 7.9µM*, VACV Venus inh -21% and VACV mCherry inh -12%.
`COc1ccc2c(c1)CC(C(=O)NCCCN1CCN(c3ccc(F)cc3)CC1)CO2` (stereo not given) gave LASV entry inh -8%[46.1 µM], VACV Venus inh -27% and VACV mCherry inh -17%.
`O=[N+]([O-])/C=C/c1cc2ccccc2[nH]1` gave Shiga toxin inh -12, Cycloheximide cs -6, VACV Venus inh -26% and VACV mCherry inh -17%.
c1ccc(CC2CCN(c3ncnc4sccc34)CC2)cc1 was read as Shiga toxin inh 41, Marburg entry inh -13%[46.1 µM], Cycloheximide cs 13*, LASV entry inh -8%[46.1 µM], VACV Venus inh -16% and VACV mCherry inh -7%.
For CC(C)(C)NC(=O)CSc1nc(-c2ccc(F)cc2)cs1 the results were Shiga toxin inh 83*, Marburg entry inh inconclusive, Cycloheximide cs 32*, LASV entry inh inconclusive, VACV Venus inh -18% and VACV mCherry inh inactive.
For CCOC(=O)CCCCCC(=O)Nc1ccc2c(c1)CC(=O)N([C@@H](C)CO)C[C@@H](C)[C@@H](CN(C)C(=O)Nc1ccc(C(F)(F)F)cc1)O2 the results were VACV Venus inh -6% and VACV mCherry inh inactive.
Screening COc1cc2oc3ccccc3c2cc1N(CC(=O)N1CCCCC1)S(=O)(=O)c1ccc(C)cc1 returned Shiga toxin inh 16, Marburg entry inh 14µM*, Cycloheximide cs 1, LASV entry inh inconclusive and VACV Venus inh -21%.
`CCn1c(C)nc2cc(C(=O)NNC(=S)Nc3ccc(Cl)cc3Cl)ccc21` gave Shiga toxin inh 11, Marburg entry inh 13%, Cycloheximide cs 16*, LASV entry inh 3%, VACV Venus inh -9% and VACV mCherry inh -21%.
For Cc1noc(C)c1CCC(=O)N1CCCC(CCC(=O)NCc2ccc(F)c(F)c2)C1 (stereo not given) the results were Shiga toxin inh 14, Cycloheximide cs 19*, VACV Venus inh -6% and VACV mCherry inh -23%.
Screening CCOC(=O)c1[nH]c2ccccc2c1NC(=S)Nc1cccc(C)c1 returned Shiga toxin inh 27, Marburg entry inh 3%, Cycloheximide cs 32*, LASV entry inh inconclusive, VACV Venus inh -10% and VACV mCherry inh inactive.
For Cc1c(Cl)cccc1S(=O)(=O)N1CCC(C(=O)NNC(=O)C2CC2)CC1 the results were Shiga toxin inh -12, Marburg entry inh 20%[46.1 µM], Cycloheximide cs 1, LASV entry inh 0%, VACV Venus inh -11% and VACV mCherry inh -12%.
For Cc1cnc(NC(=O)c2ccc(F)c(S(=O)(=O)N3CCOCC3)c2)s1 the results were Marburg entry inh -4%, LASV entry inh 15%, VACV Venus inh -18% and VACV mCherry inh -18%.
Screening COc1cccc(-c2ccc(NC(=O)C3CCCN(Cc4cnc(N(C)C)s4)C3)cc2)c1 (stereo not given) returned Shiga toxin inh 5 and Cycloheximide cs 30*.
`COc1cc(OC)c(NC(=O)N2CCSc3ccccc32)cc1Cl` gave LASV entry inh -14%[46.1 µM], VACV Venus inh -2% and VACV mCherry inh -15%.
Screening CCOC(=O)C1CCN(c2ncnc3c2[nH]c2cccc(OC)c23)CC1 returned Shiga toxin inh -12, Marburg entry inh -8%, Cycloheximide cs -3, LASV entry inh -8% and VACV Venus inh -7%.
For Cc1cccc(Cc2c(C)nc3nc(SCc4ccccc4F)nn3c2C)c1 the results were LASV entry inh 14%[46.1 µM], VACV Venus inh -5% and VACV mCherry inh -19%.
For O=[N+]([O-])c1cccc(C2=N[C@@H](Cc3ccccc3)CO2)c1 the results were Shiga toxin inh active and Cycloheximide cs 53*.
Screening Cc1ccc(OCc2cc(C(=O)N3CCCC3)no2)cn1 returned Shiga toxin inh 74*, Marburg entry inh inconclusive, Cycloheximide cs 44*, LASV entry inh inconclusive, VACV Venus inh -16% and VACV mCherry inh inactive.
`CCc1nnc(NC(=O)C2=CCN(S(=O)(=O)c3ccccc3)CC2)s1` gave Shiga toxin inh 7 and Cycloheximide cs -4.
`O=c1c2c(nc3cc(-c4ccc(Br)cc4)[nH]n13)CCCC2` gave Shiga toxin inh 21, Marburg entry inh inconclusive, Cycloheximide cs 7, LASV entry inh inconclusive, VACV Venus inh -17% and VACV mCherry inh -15%.
`CCc1cc(C(=O)N2CCCC(C(=O)c3ccc(Oc4ccccc4)cc3)C2)n(C)n1` (stereo not given) gave Shiga toxin inh -4, Marburg entry inh 11µM*, Cycloheximide cs -2, LASV entry inh -19%[46.1 µM], VACV Venus inh -27% and VACV mCherry inh -5%.
COc1ccc(CNC(=O)c2ccc3c(c2)CCN3S(=O)(=O)c2ccc(C)cc2)cc1 was read as Marburg entry inh inconclusive, LASV entry inh -27%[46.1 µM], VACV Venus inh -15% and VACV mCherry inh -27%.
For Cc1cccnc1Nc1nc(-c2ccc(F)cc2)cs1 the results were Shiga toxin inh 103*, Marburg entry inh -28%, Cycloheximide cs 57*, LASV entry inh inconclusive, VACV Venus inh -8% and VACV mCherry inh inactive.
Screening O=C(O)CSc1nnc(-c2ccc(Cl)cc2Cl)n1-c1ccc(Br)cc1 returned Shiga toxin inh -3, Marburg entry inh 11%[46.1 µM], Cycloheximide cs 1, LASV entry inh 11%[46.1 µM], VACV Venus inh 0% and VACV mCherry inh inactive.
Screening COc1cc(OC)cc(-c2nc3nc(C)c(CCC(=O)Nc4ccc(C)cc4C)c(C)n3n2)c1 returned Marburg entry inh 2%[46.1 µM], LASV entry inh 3%[46.1 µM], VACV Venus inh 6% and VACV mCherry inh -10%.
`O=C(/C=C/c1ccc(NC(=O)c2ccccc2-c2ccccc2C(=O)O)cc1)c1ccccc1` gave Shiga toxin inh 37* and Cycloheximide cs 10*.
Screening OC1(c2cccnc2)CCN(Cc2ccc3c(c2)CN(Cc2cc4ccccc4s2)CCO3)CC1 returned VACV Venus inh -21% and VACV mCherry inh -24%.
For CC(C)CCNC(=O)CN1C(=O)CSc2ccc(S(=O)(=O)N3CCC(C)CC3)cc21 the results were LASV entry inh 2%[46.1 µM], VACV Venus inh -6% and VACV mCherry inh -8%.
O=C(N/N=C/c1cc([N+](=O)[O-])ccc1O)C1CC1 was read as Shiga toxin inh -13 and Cycloheximide cs 0.

Screening results as filed in PubChem.
